The list is not random: actives were taken first. Their share in the collection is about 2.5%.
L3MBTL1 inh-1 – blocks human L3MBTL1; Q9Y468; AlphaScreen L3MBTL1–H3K9me1 peptide binding; Potency, µM (series often up to 57.1 µM), without a hit: top-dose activity, negative = inhibition, actives largely listed as inhibitors; 230,000 tested, 0.66% active; AID 485360; note: % is set by controls: 0 for no effect and ±100 for the full control effect; nearly all actives have a fitted effect of over 60% in size
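First, the protein-peptide complex forms for 30 min at room temperature (L3MBTL1 50 nM, biotinylated H3K9me1 peptide 75 nM). Next, compounds are pin-transferred and incubated 30 min. Finally, AlphaScreen beads are added and read after 30 min.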
WRN inhibitor – inhibitors of human WRN helicase; AID 651768; Q14191; WRN helicase unwinding, fluorescent forked duplex, kinetic; Potency, µM (top dose mostly 114 µM), for inactives: at the highest dose activity change, negative = inhibition, usual class: inhibitors; 360,000 tested, 0.46% active; note: % is set by controls: 0 for no effect and ±100 for the full control effect; nearly all actives have a fitted effect of over 55% in size
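Enzyme (20 nM final) and test compound sit together 15 min at room temperature before substrate addition. Substrate is a single-forked duplex oligonucleotide (100 nM) labelled with fluorophore and quencher, with 2 mM ATP; helicase unwinding raises red fluorescence, read kinetically.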
Pol kappa inh – blocks human DNA polymerase kappa activity; 400,000 tested, 0.53% active; Potency, µM (doses to about 107 µM), for inactives: at the highest dose activity, negative = inhibition, hits mostly inhibitors; purified Pol kappa, fluorescent DNA synthesis assay, 10 min; Q9UBT6; note: % is set by controls: 0 for no effect and ±100 for the full control effect
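50 nM final substrate added after 15 min RT preincubation of 10 nM Pol kappa with compound; fluorescence read at 0 and 10 min.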
POLB inh – inhibitors of human DNA polymerase beta | P06746 | Pol beta primer extension/strand displacement, fluorescence kinetic | Potency, µM (doses to about 114 µM), for the others: at the top dose activity change, negative = inhibition, hits mostly inhibitors | 340,000 tested, 1.3% active | AID 485314; note: % is set by controls: 0 for no effect and ±100 for the full control effect
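10 nM enzyme + cpd, 15 min RT; start with substrate 50 nM final; read 0 min and after 10 min RT. Corrected, normalized data; 4-parameter Hill curve fit.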
Pol iota inh – DNA polymerase iota (human) inhibition. Q9UNA4. Pol iota fluorescent replication assay, 10 min. Potency, µM (highest dose often 115 µM), inactives show at the highest dose activity, negative = inhibition, most hits filed as inhibitors. 390,000 tested, 1% active. AID 588590
Target sequence (Q9UNA4 whole entry, looked up): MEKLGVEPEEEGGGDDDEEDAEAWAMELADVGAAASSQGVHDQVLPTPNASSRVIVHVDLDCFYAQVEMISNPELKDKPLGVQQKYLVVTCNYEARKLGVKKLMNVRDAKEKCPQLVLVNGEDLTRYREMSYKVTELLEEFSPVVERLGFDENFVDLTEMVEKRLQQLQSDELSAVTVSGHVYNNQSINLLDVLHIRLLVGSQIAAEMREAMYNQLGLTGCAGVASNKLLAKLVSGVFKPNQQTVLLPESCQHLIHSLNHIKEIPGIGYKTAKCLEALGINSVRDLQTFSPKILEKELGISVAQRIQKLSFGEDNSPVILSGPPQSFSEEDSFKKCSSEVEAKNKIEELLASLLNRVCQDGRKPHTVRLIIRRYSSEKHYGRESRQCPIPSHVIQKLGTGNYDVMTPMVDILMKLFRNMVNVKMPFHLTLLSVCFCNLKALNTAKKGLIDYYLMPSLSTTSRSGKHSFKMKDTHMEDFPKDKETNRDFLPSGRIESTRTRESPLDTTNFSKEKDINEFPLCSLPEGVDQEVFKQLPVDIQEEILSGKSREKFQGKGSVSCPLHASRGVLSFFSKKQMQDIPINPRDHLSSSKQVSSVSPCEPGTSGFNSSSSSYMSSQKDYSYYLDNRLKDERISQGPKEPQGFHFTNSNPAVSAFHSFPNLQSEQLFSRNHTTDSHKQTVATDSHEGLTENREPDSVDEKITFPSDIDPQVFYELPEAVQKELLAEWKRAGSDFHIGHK
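Pol iota at 10 nM preincubated 15 min with compounds at room temperature; reaction started with fluorescent substrate, 50 nM final. Fluorescence read kinetically at 0 and 10 min; buffer-only wells as negative control.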
POLH inh – DNA polymerase eta (human) inhibition. Q9Y253. recombinant Pol eta, fluorescent DNA replication assay. Potency, µM (titrated, usually from 114 µM), without a hit: at the highest dose activity change, negative = inhibition, actives largely listed as inhibitors. 390,000 tested, 1.2% active; note: % is set by controls: 0 for no effect and ±100 for the full control effect
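Fluorescent replication assay: 50 nM final substrate added after a 15 min room-temperature compound preincubation with 10 nM enzyme. Signal taken at 0 min and again at 10 min.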
L3MBTL1 inh-2 – L3MBTL1 binding inhibition validated. shares compounds with L3MBTL1 inh-1. 500 tested, 91% active. Potency, µM, hits mostly inhibitors. L3MBTL1 methyl-lysine binding inhibition, biochemical qHTS. AID 540279; note: nearly all actives have a fitted effect of over 70% in size
AlphaScreen ctr2 – interferes with AlphaScreen signal in L3MBTL1 counterscreen | shares compounds with L3MBTL1 inh-1 | AID 602224 | 500 tested, under 10 active | AlphaScreen counterscreen, signal inhibition | Potency, µM (top dose mostly 57.1 µM), inactives show top-dose activity change, negative = inhibition, most hits filed as inhibitors; note: 0% is about no effect
TbPGK inh – TbPGK inhibition, hit validation; shares compounds with Pol kappa inh; TbPGK coupled GAPDH assay, Kinase-Glo luminescence; Potency, µM (titrated, usually from 57.5 µM), for inactives: top-dose activity change, negative = inhibition, usual class: inhibitors; 500 tested, 79% active; note: % is set by controls: 0 for no effect and ±100 for the full control effect; nearly all actives have a fitted effect of over 65% in size
Pol iota confirm – Inhibitors of human DNA polymerase iota, confirmation; AID 720496; 1,500 tested, 77% active; shares compounds with Pol kappa inh; Potency, µM, actives largely listed as inhibitors; Pol iota primer extension, TAMRA/BHQ fluorescence
Active calls of the source: *; u = inconclusive; x = not tested or not shown; [ ] = dose if it differs, or a comment. Calls come from the whole dose curve; as a rule, active = well fitted curve in the direction sought with a large enough effect; inconclusive = small, poorly fitted or top-dose-only effect, or another doubt; inactive = no such curve, though single readings can be large; an effect the other way counts as inactive or inconclusive. Potency is the fitted concentration of half-maximal effect.

SMILES | L3MBTL1 inh-1 | WRN inhibitor | Pol kappa inh | POLB inh | Pol iota inh | POLH inh | L3MBTL1 inh-2 | AlphaScreen ctr2 | others
Cc1c(N2C(=O)c3ccc4c5c(ccc(c35)C2=O)CC4)c(=O)n(-c2ccccc2)n1C | 12.6µM* | u | 50.1µM* | 5.01µM* | 5.62µM* | 2.82µM* | 5.97* | 0.9%
COc1ccc(-n2cccc2/C=C2\C(=N)N3N=C(c4ccco4)SC3=NC2=O)cc1 | 15.8µM* | u | 22.4µM* | 5.62µM* | u | 8.91µM* | 2.67* | u | TbPGK inh=3.66µM*
C[C@H]1CN([C@@H](C)CO)S(=O)(=O)c2ccc(Br)cc2O[C@@H]1CN(C)Cc1cccc(F)c1 | x | -6.5% | x | x | x | u | x | x
CCOC(=O)c1[nH]c(C)c(C(=O)OCC(=O)Nc2sc3c(c2C#N)CCCCC3)c1C | 5.3% | -2.1% | -9.7% | -1.8% | 49.5% | -8.2% | x | x
COc1cc(C(=O)c2ccccc2Cl)c([N+](=O)[O-])cc1OC | -20.1% | -0.5% | 6.8%[60.1 µM] | -2.3% | -15.2% | -19.1% | x | x
O=C(/C=C/c1ccco1)NC(=S)Nc1cccc([N+](=O)[O-])c1 | 35.5µM* | u | u | 39.8µM* | u | 50.1µM* | 23.8* | -1.1%
O=C(CSc1ncccn1)N/N=C/c1ccc(OC2CSC2)cc1 | -5.0% | 7.2% | 11.7% | 30.5% | 28.5% | -15.1% | x | x
Cc1ccc(N=Nc2ccc(O)c3ncccc23)cc1 | 39.8µM* | -7.5% | -18.0% | 2.0% | 17.4% | -17.4% | 16.8* | u
Oc1c(CN2CCN(c3ccccn3)CC2)cc(Cl)c2cccnc12 | 4.47µM* | -13.4% | 0.4% | -14.6% | 50.9% | u | 21.2* | -94.6%
Cc1ccc(/C=C2\SC(N3CCN(C(c4ccccc4)c4ccccc4)CC3)=NC2=O)o1 | 14.1µM* | -23.8% | -8.3% | 39.8µM* | -12.4% | -1.0% | 15* | -2.1%
COc1ccc(S(=O)(=O)/N=C2/NC(=O)/C(=C/c3ccco3)S2)cc1 | 35.5µM* | u | -10.5% | 31.6µM* | u | 17.8µM* | 18.9* | -1.3%
c1ccc(-c2nc(-c3ccncc3)n[nH]2)nc1 | 3.16µM* | -13.4% | -3.9% | 25.4% | 165.6% | -15.8% | 4.74* | -94.7%
Cn1cc(-c2nc3cnc(OCc4ccccc4)nc3n(CCC#N)c2=O)c2ccccc21 | x | x | 1.1%[60.1 µM] | x | x | x | x | x
O=C1/C(=C\c2cccc(O)c2O)SC(=S)N1Cc1ccccc1 | -8.7% | -23.5% | -7.1% | -19.8% | u | u | x | x
O=C(NCC(=O)N1CCCCCCC1)c1ccco1 | 2.6% | 2.0% | -23.5% | x | 10.9% | -19.9% | x | x
O=C(Oc1c(CN2CCOCC2)cc(Cl)c2cccnc12)c1ccccc1Cl | 14.1µM* | -1.0% | 3.9% | -7.0% | 82.6% | -25.3% | 26.7* | -15.7%
O=C(O)c1cc(-c2ccco2)nc2ccccc12 | 22.4µM* | u | 28.2µM* | 17.8µM* | 12.6µM* | 7.08µM* | 2.99* | -4.5%
O=C(CSc1nnc(COc2ccccc2Cl)o1)NC(=O)NCc1ccco1 | 14.1µM* | -7.7%[11.6 µM] | u | 14.1µM* | 39.8µM* | 50.1µM* | 11.9* | -7.5% | Pol iota confirm=67*
O=C(CSc1nc(-c2ccccc2)nc2ccc(F)cc12)Nc1ccc(C(=O)O)cc1 | 39.8µM* | -20.6%[57.1 µM] | -13.6% | -10.4% | -5.8% | u | u | u
O=C(CSc1ncccc1-c1nc2ccccc2[nH]1)NCc1ccco1 | 35.5µM* | u | 50.1µM* | 31.6µM* | u | 25.1µM* | 21.2* | u
O=C(Cc1ccc(Cl)cc1Cl)OCC(=O)c1ccc[nH]1 | x | 2.5% | -5.5% | 2.3% | -17.9% | -4.9% | x | x
Cc1ncc(CO)c(/C=N/NC(=S)Nc2ccc(Cl)c(Cl)c2)c1O | u | -7.9% | -0.3% | 18.8% | -17.7% | -8.0% | x | x
Oc1c(N=Nc2ccc(F)cc2)ccc2ccccc12 | 7.94µM* | -28.8% | -15.4% | 15.4% | 51.9% | -5.1% | 1.06* | 0.752µM*
Cc1c(C(=O)OCC2CCCO2)[nH]c2c1C(=O)CC(c1ccco1)C2 (stereo not given) | 14.1µM* | 39.8µM* | 28.2µM* | 10µM* | u | 3.16µM* | 5.97* | -1.8%
COc1cc(/C=C/c2nc3ccccc3c(=O)[nH]2)cc(Cl)c1O | x | -34.5% | -0.6% | u | 32.7% | u | x | x | Pol iota confirm=u
SMILES | L3MBTL1 inh-1 | WRN inhibitor | Pol kappa inh | POLB inh | Pol iota inh | POLH inh | L3MBTL1 inh-2 | AlphaScreen ctr2 | others
Cc1cc(C)nc(OC(C(=O)O)C(OCC(C)C)(c2ccccc2)c2ccccc2)n1 (stereo not given) | x | 1.7% | 0.3% | -13.5% | 13.4% | u | x | x
CCOc1ccc(N(C)S(=O)(=O)c2ccc(C)c(C(=O)NCc3ccccc3OC)c2)cc1 | 3.9% | -7.8% | -9.6% | x | -21.7% | -12.3% | x | x
O=C(Cn1nnc(-c2cccs2)n1)NCc1ccco1 | -13.4% | 2.8% | -2.1% | 15.0% | -28.2% | 5.3% | x | x
Cc1ccc(-c2ccc(CCC(=O)O)n2CC(=O)O)cc1 | 22.4µM* | -24.4% | 2.8%[60.1 µM] | 15.8µM* | u | 25.1µM* | 5.32* | -3.6%
Cc1ccc(N=C2NC(=O)S/C2=C\c2ccco2)cc1 | 25.1µM* | u | -45.7% | 7.94µM* | u | -17.4% | 11.9* | 7.0% | Pol iota confirm=67*
CC1CCCCN1C(=O)c1cc2c(=O)n3ccccc3nc2s1 (stereo not given) | x | 3.5% | -16.6% | 0.6% | 54.2% | -12.2% | x | x
Cc1ccc(NC(=O)c2ccc([N+](=O)[O-])o2)cc1C | -23.5% | -5.8% | -18.4% | -20.8% | u | 4.1% | x | x
Cc1c(OC(C)C(=O)NCC(O)c2ccccc2)ccc2c3c(c(=O)oc12)CCCC3 (stereo not given) | x | 9.1% | -0.1% | 7.5% | -0.2% | -0.6% | x | x
COC(=O)c1cc2occc2n1CC(=O)Nc1ccc(C)cc1Cl | x | x | 2.8% | 1.8% | 27.5% | -14.1% | x | x
O=C(Nc1ccccc1C(=O)NC1CC1)c1ccc([N+](=O)[O-])o1 | 31.6µM* | -34.7% | -35.1% | x | 50.1µM* | 31.6µM* | 18.9* | 9.4%

Assay outcomes deposited in PubChem BioAssay by National Center for Advancing Translational Sciences (NCATS).
